The supplement of paper PMC3334620
Over roughly 33,000 sequences, “E-score (-0.5 to 0.5)” has its median near -0.036; the highest 2% begin near 0.37. The full list was thinned out, with the highest values kept by preference.

molecular target: T1, Yer064c (UniProt P40041); assay: PBM E-score (8-mer binding enrichment) (E-score (-0.5 to 0.5)); higher = stronger / more preferred TF binding; conditions: protein concentration: 200 nM; construct: GST-full length
T1 sequence: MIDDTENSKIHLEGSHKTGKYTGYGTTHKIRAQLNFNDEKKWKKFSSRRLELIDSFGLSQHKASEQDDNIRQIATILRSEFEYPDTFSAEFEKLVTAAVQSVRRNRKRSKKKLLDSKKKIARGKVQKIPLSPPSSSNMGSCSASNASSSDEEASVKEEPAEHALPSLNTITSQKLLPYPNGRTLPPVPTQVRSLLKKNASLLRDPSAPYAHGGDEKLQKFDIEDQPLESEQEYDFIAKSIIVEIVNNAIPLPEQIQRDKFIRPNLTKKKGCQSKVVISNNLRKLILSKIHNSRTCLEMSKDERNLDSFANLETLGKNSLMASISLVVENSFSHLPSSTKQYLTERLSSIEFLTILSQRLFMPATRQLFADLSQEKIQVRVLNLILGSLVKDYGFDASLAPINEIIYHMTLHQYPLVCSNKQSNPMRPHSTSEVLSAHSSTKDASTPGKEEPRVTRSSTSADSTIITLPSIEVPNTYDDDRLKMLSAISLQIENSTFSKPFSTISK
Method in brief: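 The E-score, a modified Wilcoxon-Mann-Whitney statistic, was computed by the Universal PBM Analysis Suite for every ungapped eight-base word pooled with its reverse complement. Scans behind it were normalised with masliner after bound GST-tagged yeast transcription factors were detected with fluorescent anti-GST. The proteins, at about 100-200 nM, had been applied to universal all-10-mer Agilent arrays made double-stranded by primer extension.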

Sequence | PBM E-score
CGAAGGAC | 0.079
CATCACAC | 0.0825
ATGAGTTG | 0.194
GGGACTGA | 0.119
ACGAATCC | 0.171
ATGAGCCC | -0.00355
AATGCTCA | 0.0674
ATCTTCCG | -0.0471
ACAGGGCA | -0.128
GAATGCCA | -0.127
AACAGTCA | 0.384
ATCATGAA | 0.266
CGTGAGTC | 0.48
AGAACGTG | -0.217
ATGGCTCG | 0.237
ACAGTCGT | 0.198
TATCATCA | 0.0107
CACTCGCC | -0.0244
ATTGAATA | 0.169
GAGTCAAC | 0.474
ATTCACCG | 0.0472
AGAAGGGG | -0.324
ACGGAGAT | 0.0115
AGACCCGG | -0.0102
ATGCAACC | -0.254

Sequence | PBM E-score
ACTACGAT | 0.233
AACTCACC | 0.275
CACAACTG | -0.113
CCACCCCA | -0.0763
ACGAGTCG | 0.383
GGACCATA | -0.109
CATACGAC | 0.158
CCAATCAC | 0.182
ACTCAATG | 0.302
GCCTGGGA | -0.343
AGTCGTAA | 0.378
GTGAATAA | 0.0323
TCGACCAA | -0.188
CGTTCACA | 0.0136
AGTGACTC | 0.486
AAGACTGT | 0.254
AGTCGCCC | 0.403
GGGCCGAA | -0.287
ATATAGTA | 0.128
AGTTAGTA | 0.196
GATTCCGA | 0.276
AGAGTCCT | 0.298
CCGAAAAA | 0.0649
GAGACTGC | 0.217
ATACCATG | 0.061

Sequence | PBM E-score
AACTCATT | 0.2
ATATACTC | 0.103
AATCCTCG | -0.0311
AGTGAAAT | 0.143
GAGTCGGA | 0.395
AGTGTCAT | 0.0731
AAAGAGTC | 0.437
ATGTCAGA | -0.0808
CCTCACTC | -0.077
TTAGTGAA | 0.178
TAGTTGAA | 0.127
ATCATCGA | 0.31
AAATGACC | -0.0187
CAATTCCA | -0.297
AACTGACC | -0.163
AAATCACC | 0.328
GTTGGTGA | 0.115
GGGTGGGA | -0.139
AGACTCAT | 0.467
GAAAATAA | 0.133
AAGAGCGC | 0.0664
AAGTAGTA | 0.0556
ATTGACGA | 0.188
TGATTAAA | 0.418
AACAACCA | 0.13

Sequence | PBM E-score
CTGAATCA | 0.455
AAGGACCA | -0.026
CCGACAAA | -0.0238
CGGACTTA | 0.203
ACTGAGTG | 0.161
AGAGAGTG | -0.104
AGAATCAA | 0.243
AGTCATCA | 0.485
ATTTCATA | -0.0227
AGGAGTGA | 0.105
GAGGACTA | 0.369
CGATAGTC | 0.422
CCCGAGTC | 0.329
AGCCCCCT | -0.382
GAGGACAC | -0.221
CGTGATAA | 0.0558
AATCTTCT | 0.201
CAAACCGC | -0.0599
GATGATGA | 0.256
ATTTGTCG | -0.0532
AACAGCAG | -0.26
AGAAGACG | -0.0622
AAGTCGGT | 0.0145
GGAGTCCA | 0.243
AAGTCATT | 0.454

Sequence | PBM E-score
GGTCTTCA | -0.144
GAGAAGCC | -0.201
CACTCTAA | 0.149
AGTGACTG | 0.403
TGCGGACA | -0.121
GCACCCCC | -0.268
AAGCGGGA | -0.239
ACTCATTG | 0.382
GAAAGTCA | 0.428
CCTGATTA | 0.344
GAGTCAGA | 0.472
CCCCGCTA | -0.209
AACTATAA | 0.0773
GGGTCAGA | 0.00219
ATTGAGTA | 0.282
AGTCAAGG | 0.392
CGCTGAAC | -0.0322
AAATCATG | 0.385
GGTACTCA | 0.381
ACTCATCC | 0.455
CAGAATCA | 0.349
AACTCACA | 0.259
ATCGAGTA | 0.138
ATATCGGC | -0.169
CATCGCAC | -0.211

Sequence | PBM E-score
GACTCTCC | 0.411
CCGTAGGC | -0.119
ACATCTGG | -0.137
AAGAGTCC | 0.303
CCAGATGC | 0.0961
AAGGGGCC | -0.145
ATAATCAG | 0.33
ATATCATA | 0.00064
GTTGTCGA | -0.158
GAATAGTC | 0.38
GGTGTCGA | 0.046
TAGTCTCA | 0.36
ACTCATCG | 0.409
CGTCAGAG | -0.136
CGCTCTAG | -0.196
AGCGTCCG | -0.131
CGCGCCCC | -0.271
TATCATGA | 0.256
AGTGACCG | -0.22
GAGTCGTA | 0.453
AGAATCGC | 0.127
GTTAGTTA | 0.165
ATCATACA | 0.236
CTTCCGCC | -0.183
ATTTAGTC | 0.444

Sequence | PBM E-score
TGACGACA | 0.102
TAACAGTA | -0.019
CTTATCCC | -0.147
AGGATCGG | -0.209
GAATCACA | 0.439
GGCGAATA | -0.0639
CTGAGCCA | 0.31
AGTCGTGC | 0.371
GTAATCAA | 0.325
ACTTAGTG | 0.198
GACTAGTA | 0.391
TGTATCAA | 0.187
AAGGACTT | 0.0394
GGAGTTAC | -0.0565
AGTCATAC | 0.486
GCGAATCC | -0.066
GACTTTAC | 0.234
CGACTCTC | 0.381
ACTCAGCC | 0.335
CGTGATTA | 0.393
CTATCGGC | -0.0556
AACTGACA | -0.287
